Results filed as inconclusive are left out. A number with no mark means an inactive call. Active and inactive are the calls of the source. The call rests on the fitted dose curve; in most records, active means well fitted cell-killing curve with a large enough effect in the repeat runs; inconclusive means weak or mixed curves, or effect the other way; inactive means flat fitted curve, though single readings scatter.
Assay: qHTS assay to identify small molecule agonists of the estrogen receptor beta (ER-beta) signaling pathway - cell viability counter screen (AID 1259380); further: nearly all actives have a fitted effect of over 30% in size
Settings: ER-beta-bla HEK293T viability, CellTiter-Glo luminescence, 16 h; series mostly up to 92.4 µM; activity change, negative = cytotoxicity: at the top concentration
Text: National Center for Advancing Translational Sciences [NCATS]
NIH Chemical Genomics Center [NCGC]
U.S. Environmental Protection Agency [EPA]
National Institutes of Environmental Health Sciences [NIEHS]
National Toxicology Program [NTP]
U.S. Food and Drug Administration [FDA]
Estrogen receptor (ER), a nuclear hormone receptor, plays an important role in development, metabolic homeostasis and reproduction. Two subtypes of ER, ER-alpha and ER-beta, have similar expression patterns with some uniqueness in both types. Endocrine disrupting chemicals (EDCs) and their interactions with steroid hormone receptors like ER causes disruption of normal endocrine function. To identify the compounds that activate ER signaling, an ER beta-UAS-bla GripTite cell line (Life Technologies, Madison, WI, USA) containing a beta-lactamase reporter gene under the control of an UAS response element was used to screen Tox21 10K compound library. The cytotoxicity of the Tox21 compound library against the ER-beta-bla cell line was tested in parallel by measuring the cell viability using CellTiter-Glo assay in the same wells.
Tox21 Assay Protocol Summary:
ER-beta-UAS-bla HEK293T cells were dispensed at 2,000 cells/5 uL of assay medium containing 2% charcoal stripped FBS per well into black wall/clear-bottom 1536-well plates using a Multidrop Combi (ThermoFisher Scientific, Waltham, MA) dispenser. After the assay plates were incubated at a 37C and 5% CO2 for 6 hr, 23 nL of compounds dissolved in DMSO, positive controls or DMSO only was transferred to the assay plate by a Pintool station (Kalypsys, San Diego, CA). The plates were incubated at 37C and 5% CO2 for 16 hr. Then 1 uL of LiveBLAzerTM B/G FRET substrate was added using a BioRAPTR FRD (Flying Reagent Dispenser, Aurora Discovery, San Diego, CA) and then the plates were incubated at room temperature for 2 hours, and fluorescence intensity was measured by an Envision plate reader (PerkinElmer, Shelton, CT). For cell viability readout that measures cytotoxicity, 4 uL/well of CellTiter-Glo reagent was added into the assay plates using a FRD. After 30 min incubation at room temperature, the luminescence intensity in the plates was measured using a ViewLux (PerkinElmer) plate reader.
On the % scale 0 is the no-effect control and ±100 the full control effect; potency means the concentration at half of the fitted maximal effect.

| SMILES | Potency | activity change, negative = cytotoxicity |
| --- | --- | --- |
| NCCCOCCOCCOCCCN | 15.4 µM (active) |  |
| Cc1cccc(C(C)(C)C)c1O |  | -3.97% |
| COC(=O)C(C)=O |  | 0.755% |
| O=[N+]([O-])c1cccc(Cl)c1Cl |  | 0% |
| CC(=O)[C@@]1(O)CC[C@H]2[C@@H]3C[C@H](C)C4=CC(=O)CC[C@]4(C)[C@H]3CC[C@@]21C |  | -12.3% [at 42.5 µM] |
| Cc1cc(CC(=O)O)c(C)n1-c1ccc(Cl)cc1 | 10.6 µM (active) |  |
| COc1ccc2[nH]c(S(=O)Cc3ncc(C)c(OC)c3C)nc2n1 (stereo not given) |  | 5.07% [at 42.5 µM] |
| CC(C)(C)c1cc(CCC(=O)OCC(COC(=O)CCc2cc(C(C)(C)C)c(O)c(C(C)(C)C)c2)(COC(=O)CCc2cc(C(C)(C)C)c(O)c(C(C)(C)C)c2)COC(=O)CCc2cc(C(C)(C)C)c(O)c(C(C)(C)C)c2)cc(C(C)(C)C)c1O |  | 2.16% [at 42.5 µM] |
| CCOC(=O)[C@H](CCc1ccccc1)N[C@H]1CCc2ccccc2N(CC(=O)O)C1=O | 11.9 µM (active) |  |
| SC1CCCC1 |  | -0.845% |
| CC(=O)c1c(C)c([N+](=O)[O-])c(C(C)(C)C)c([N+](=O)[O-])c1C |  | -9.51% |
| CN1CCC(=C2c3ccccc3CCc3sccc32)CC1 | 26.6 µM (active) |  |
| O=C(O)[C@@H]1[C@H]2C[C@H]3c4[nH]c5ccccc5c4CCN3C[C@@H]2CC[C@@H]1O |  | 0.667% [at 42.5 µM] |
| OC(CCN1CCCCC1)(c1ccccc1)C1CCCCC1 (stereo not given) |  | -14.7% [at 42.5 µM] |
| CN1CCC[C@@H]1c1cccnc1 |  | 0.79% [at 42.5 µM] |
| OCCC1CCCCN1 (stereo not given) |  | 3.21% |
| CCCC(C)C | 61.8 µM (active) |  |
| CCCCCCCCCC=O |  | -2.16% |
| O=S(=O)(O)c1ccc(O)c2ncccc12 |  | 0.332% |
| Cc1ccccc1N=Nc1ccc(N=Nc2c(O)ccc3ccccc23)c(C)c1 |  | -0.0204% [at 42.5 µM] |

| SMILES | Potency | activity change, negative = cytotoxicity |
| --- | --- | --- |
| CC(=O)O[C@@H]1C(=O)O[C@@H]2[C@H]1OC(=O)[C@@H]2OC(C)=O |  | 12.1% [at 42.5 µM] |
| CCCCCCCCCCCCCCCC(=O)OC/C=C(C)/C=C/C=C(C)/C=C/C1=C(C)CCCC1(C)C |  | -4.65% |
| CC(C)(Oc1ccc(Cl)cc1)C(=O)OCCCOC(=O)C(C)(C)Oc1ccc(Cl)cc1 |  | 1.27% [at 42.5 µM] |
| CCCCCCCCCCCCCCCBr |  | 2.28% [at 42.5 µM] |
| CN1CCN(C2=Nc3ccccc3Sc3ccc(Cl)cc32)CC1 |  | -8.85% [at 42.5 µM] |
| CCCCC(CC)(CO)CO |  | 2.64% |
| CCN(CCO)CCCC(C)Nc1ccnc2cc(Cl)ccc12 (stereo not given) |  | 3.81% [at 8.39 µM] |
| CNCC[C@@H](Oc1ccccc1C)c1ccccc1 | 26.6 µM (active) |  |
| CCCCCCCCC(CO)CCCCCC (stereo not given) |  | 4.95% |
| CCN(CC)C(C)CN1c2ccccc2Sc2ccccc21 (stereo not given) |  | -21.9% [at 42.5 µM] |
| CCCCCCCCCCCCC(=O)O | 54.6 µM (active) |  |
| CC(C)NCC(O)c1cc(O)cc(O)c1 (stereo not given) |  | 4.55% [at 42.5 µM] |
| Cn1c(N)nc2nc[nH]c2c1=O |  | -1.17% |
| N[C@H]1C(O)O[C@H](CO)[C@H](O)[C@@H]1O (stereo not given in full) |  | 9.72% |
| CC(=O)NCCCS(=O)(=O)O |  | 1.36% [at 42.5 µM] |
| Nc1ccc(C(=O)Nc2ccccc2N)cc1 | 0.841 µM (active) |  |
| CCCCCC/C=C/C=O |  | 1.08% |
| Oc1ccc(O)c2c(O)cccc12 |  | 8.98% |
| COc1ccc(OC)c(OC)c1 |  | 0.443% |
| O=C1[C@H](CC[C@H](O)c2ccc(F)cc2)[C@@H](c2ccc(O)cc2)N1c1ccc(F)cc1 |  | -4.95% [at 42.5 µM] |
